From PubChem BioAssay (NCI) come the findings set out here.

What all share (assay): NCI-60 one-dose screen, 48 h (100 = growth as untreated, 0 = no growth, -100 = all killed)
In assay [1] the test system is SK-MEL-2 melanoma. The conditions noted are these: 10 µM unless noted.
For assay [2], the system named is EKVX NSCLC. As to conditions: 10 µM unless noted.
The subject of assay [3] is SN12C renal. The conditions noted are these: 10 µM unless noted.
The subject of assay [4] is UO-31 renal. As to conditions: 10 µM unless noted.
Assay [5] concerns TK-10 renal. The conditions noted are these: 10 µM unless noted.
Assay [6] has as its system ACHN renal. As to conditions: 10 µM unless noted.
The subject of assay [7] is CAKI-1 renal. As to conditions: 10 µM unless noted.
Assay [8] relates to A498 renal. The conditions noted are these: 10 µM unless noted.
The subject of assay [9] is CCRF-CEM leukemia. The conditions noted are these: 10 µM unless noted.
In assay [10] the test system is MOLT-4 leukemia. As to conditions: 10 µM unless noted.
Assay [11] concerns SR leukemia. The conditions noted are these: 10 µM unless noted.
For assay [12], the system named is RPMI-8226 leukemia. The conditions noted are these: 10 µM unless noted.
The subject of assay [13] is OVCAR-8 ovarian. The conditions noted are these: 10 µM unless noted.
Assay [14] relates to OVCAR-5 ovarian. The conditions noted are these: 10 µM unless noted.
Assay [15] relates to OVCAR-4 ovarian. As to conditions: 10 µM.
In assay [16] the test system is SK-OV-3 ovarian. The conditions noted are these: 10 µM unless noted.
In assay [17] the test system is IGROV1 ovarian. As to conditions: 10 µM unless noted.
The subject of assay [18] is HS 578T breast. The conditions noted are these: 10 µM unless noted.
Assay [19] has as its system NCI/ADR-RES ovarian. As to conditions: 10 µM unless noted.
Assay [20] deals with OVCAR-3 ovarian. The conditions noted are these: 10 µM unless noted.

SMILES strings stand for the structures. This is part of a sample that, as a whole, favours compounds with a hit. Of some 83,000 tested, about 20% had one in any assay.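 How to read the values: 0–100, growth inhibition (40 = 60% inhibited); 0, no net growth; -100 to 0, cell death (-40 = 40% of starting cells died; -100 = all dead).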 Values without a mark were called inactive. Calls of active or inactive are those of the source. The calls were made as follows: active = growth percent below 10; inactive = the rest.

As for `CCOC(=O)C(c1ccccc1)N1C(=O)c2ccccc2C1=O` (stereo unspecified), the growth in [1] is 104%; in assay [2], 91.4%; in assay [3], 104%; in [4] it was 91.4%; in [5], 106%; in assay [6], 102%. Further, the growth in [7] is 86.4%; in assay [8] it was 89.3%; in assay [9], 102%; in [10] it was 101%; in [11], 115%; in assay [12], 98%. The growth in [13] was 99.7%; in assay [14], 99.7%; in assay [15], 97.7%; in assay [16] it was 95.4%; in [17] it was 96.5%; in [18], 92.3%. The growth in [19] was 99.3%.
`CCN=C1C=CC(=C(c2ccc(N(CC)CC)cc2)c2ccc(N(CC)CC)cc2)c2ccccc21`: the growth is -76.3% (active) in [1]; -40% (active) in assay [2]; -34.2% (active) in [3]; -65.4% (active) in assay [4]; -51.9% (active) in [5]; -94.9% (active) in assay [6]. In addition, the growth is -86.3% (active) in assay [7]; -89.3% (active) in assay [8]; 1.05% (active) in assay [9]; -25.7% (active) in [10]; -7.85% (active) in assay [11]; -39.8% (active) in [12]. Besides, the growth in assay [13] is -52.7% (active); in [14], -40.1% (active); in assay [15], -18.4% (active); in assay [16], -70.2% (active); in [17], -56.7% (active); in assay [18], -20.1% (active). Also, the growth in [19] was -16.3% (active).
Regarding `CN(C)c1cc(NN=C(c2ccc(O)cc2)c2ccc(O)cc2)c([N+](=O)[O-])cc1[N+](=O)[O-]`, the growth was -12.1% (active) in [1]; 94.2% in [2]; 93.8% in assay [3]; 1.38% (active) in assay [4]; 136% in assay [5]; 50.1% in assay [6]. Further, the growth in assay [7] was 74.8%; in assay [8], 135%; in assay [9] it was 107%; in assay [10] it was 97.6%; in [11], 92.2%; in [12], 131%. Also, the growth in assay [13] was 8.9% (active); in assay [14], 98.4%; in [15], 97%; in assay [16], 96.5%; in assay [20], 95.5%; in assay [18] it was 102%.
Regarding `COCc1nc2ccccc2[nH]1`, the growth in [1] is 102%; in assay [2], 93.9%; in [3] it was 104%; in assay [4], 87.3%; in [5], 97.3%; in assay [6] it was 99.9%. Further, the growth in assay [7] is 93.4%; in assay [8], 104%; in assay [9], 105%; in [10], 93%; in [11] it was 101%; in [12] it was 108%. Also, the growth in [13] is 102%; in [14], 99.8%; in assay [15], 106%; in [16], 101%; in [17], 101%; in assay [18] it was 101%. Besides, the growth in [19] was 98.9%.
Regarding `CCCCN(CCCC)CC(O)c1ccc(OCc2ccccc2)c2ccccc12` (stereo unspecified), the growth in assay [1] is 99.4%; in assay [2], 75.5%; in assay [3], 94.6%; in [4] it was 28.9%; in assay [5] it was 78.2%; in assay [6], 71.7%. Besides, the growth in [7] was 26.3%; in assay [8] it was 97.2%; in [9], 72.7%; in assay [10], 15.8%; in [11], 9.33% (active); in assay [12] it was 77.3%. Also, the growth in assay [13] is 89.6%; in assay [14], 98.4%; in assay [15], 93.3%; in assay [16], 92.4%; in assay [17], 61.8%; in assay [20] it was 69.2%. Also, the growth in assay [19] was 77.7%.
Take `COc1ccc(OC)c([N+](=O)[O-])c1C(=O)CNC(C)=O`: the growth is 109% in [1]; 97.5% in assay [2]; 100% in [3]; 84.7% in assay [4]; 105% in [5]; 100% in assay [6]. Also, the growth was 96.4% in [7]; 94.1% in assay [8]; 110% in assay [9]; 101% in [10]; 118% in assay [11]; 93.4% in assay [12]. The growth in assay [13] was 99.5%; in [14], 99.9%; in assay [15] it was 103%; in assay [16], 105%; in [17], 106%; in assay [18] it was -2.16% (active). In addition, the growth in assay [19] is 94.9%.
On to `COc1ccc2nc3ccccc3c(NCCNCCO)c2c1`, for which the growth is -56.1% (active) in assay [1]; -7.03% (active) in [2]; 1.83% (active) in [3]; -7.42% (active) in [4]; -12.7% (active) in assay [5]; -27.4% (active) in assay [6]. In addition, the growth is 6.25% (active) in assay [7]; -60.4% (active) in assay [8]; 10.9% in assay [9]; 10.1% in [10]; -11.1% (active) in assay [11]; 2.45% (active) in [12]. Besides, the growth is 5.82% (active) in [13]; -4.97% (active) in [14]; -10.4% (active) in assay [15]; 16.5% in assay [16]; -41.6% (active) in assay [20]; -25.4% (active) in [18]. Also, the growth in assay [19] was 68.7%.
Turning to `CC(C)OC(=O)Nc1cc(F)ccc1F`, the growth in assay [1] is 112%; in assay [2], 98.8%; in assay [3], 99.5%; in assay [4], 89.7%; in [5], 97.7%; in assay [6] it was 100%. Also, the growth is 96.5% in assay [7]; 96.9% in assay [8]; 103% in assay [9]; 101% in assay [10]; 96.1% in assay [11]; 103% in [12]. The growth in [13] was 100%; in assay [14] it was 93.8%; in [15] it was 106%; in assay [16], 101%; in [17] it was 93.7%; in assay [18] it was 110%. Besides, the growth in [19] is 102%.
